Screens from PubChem.
MCF10A rerep: induces DNA re-replication in MCF 10a normal breast cells | Potency, µM (top dose mostly 46.1 µM), hits mostly activators | MCF 10A DNA re-replication, Hoechst nuclear intensity, 48 h | 2.9% of 350,000 active; further: nearly all actives have a fitted effect of over 50% in size
IL-1B inflam inh: blocks inflammasome-driven IL-1 beta release | THP-1 LPS/ATP IL-1B secretion, AlphaLISA, 16 h; stronger effect = lower value | activity change, % at 57.5 µM | 4.7% of 360,000 active | AID 743279; in the data active means activity change below about -50%; inconclusive means mostly about -30% to -49%
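Secreted IL-1B measured by AlphaLISA bead assay after 16 h compound exposure of THP-1 cells; compounds (final up to 57.5 uM) added 1 h before LPS (250 ng/mL) and ATP (1.25 mM) stimulation; lower signal means less secretion.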
Chronic BCR inh: inhibitors of chronic active B-cell receptor signaling; AID 493014; ABC-DLBCL IkBa-CBG/CBR reporter, luminescence ratio, 4 h; 0.05% of 340,000 active; Potency, µM (top dose mostly 46.1 µM), hits mostly inhibitors; active means well fitted inhibition curve with a large enough effect in the signal ratio, with a control signal flat, not every such curve was filed as active; inconclusive means small, poorly fitted or top-dose-only effect, or effect the other way, or a change in a side signal; the % refers to the signal ratio
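Compounds up to 46 uM were incubated four hours with TMD8 cells whose green CBG68 luciferase is fused to IkappaBalpha; red CBR luminescence normalised the signal, and concentration-effect curves were fitted to fusion, red and ratio data.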
DT40 TDP1 no CPT: qHTS for Inhibitors of human tyrosyl-DNA phosphodiesterase 1 (TDP1): qHTS in cells in absence of CPT. DT40 Tdp1-/- hTDP1 cells, no CPT, ATP luminescence, 48 h. Potency, µM (highest dose often 46.2 µM), most hits filed as inhibitors. 15% of 420,000 active; further: nearly all actives have a fitted effect of over 55% in size
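Camptothecin absent (DMSO only). Human TDP1-complemented DT40 knockout cells, 400 cells/well, 37 °C for minimum 48 hr; ATP measured via CellTiter-Glo, 30 min dark incubation, luminescence.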
DT40 TDP1 CPT: DT40-hTDP1 cell growth loss with CPT. chicken DT40 Tdp1-/-;hTDP1 cells + 20 nM CPT, ATP luminescence, 48 h. Potency, µM (top dose mostly 46.2 µM), hits mostly inhibitors. 12% of 420,000 active. AID 686979; further: nearly all actives have a fitted effect of over 55% in size
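Cell growth measured by CellTiter-Glo luminescence after a minimum 48 h, 37 C compound exposure with 20 nM CPT in Tdp1-knockout DT40 cells stably expressing hTDP1, seeded 400/well; qHTS titration format.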
SW480 rereplic: induces DNA re-replication in SW480 colon adenocarcinoma cells | AID 624297 | 1.8% of 340,000 active | Potency, µM (doses to about 46.1 µM), most hits filed as activators | SW480 DNA re-replication, Hoechst DNA content imaging, 48 h; further: nearly all actives have a fitted effect of over 55% in size
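Cells (250 per well) received 23 nL compound or DMSO by pin tool and were kept 48 hr at 37 C, 5% CO2. Nuclei were then stained with Hoechst for 40 min and scanned for DNA content.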
Numbers stand for hits; n = inactive; u = inconclusive; x = not tested or not shown; [ ] = another dose, or the depositor's remark. Compounds with a hit are over-represented: about 19% of the library has one in this group of screens. Unless noted, the call rests on the fitted dose curve; in most records, active means well fitted curve in the direction sought with a large enough effect; inconclusive means small, poorly fitted or top-dose-only effect, or another doubt; inactive means no such curve, though single readings can be large; an effect the other way counts as inactive or inconclusive.

SMILES	MCF10A rerep	IL-1B inflam inh	Chronic BCR inh	DT40 TDP1 no CPT	DT40 TDP1 CPT	SW480 rereplic
COc1ccccc1-n1cnc2c(c1=O)c1nc3ccccc3nc1n2-c1ccc(C)c(C)c1	u	n	u	18.4µM	n	n
COc1ccc(C2(CNC(=O)c3cccc([N+](=O)[O-])c3)CCCCC2)cc1OC	n	n	n	10µM	16µM	n
CN1CCN(c2ccc(CNS(=O)(=O)Cc3ccc(Cl)cc3)cc2)CC1	u	n	n	16µM	u	n
OC(c1ccc(F)c(F)c1)c1nc(-c2cccc(C(F)(F)F)c2)cs1 (centres undefined)	x	n	x	u	16µM	x
Cn1c(CNC(=O)c2ccc3c(c2)OCO3)nnc1SCC(=O)Nc1ccc(F)cc1F	n	n	n	n	n	n
Cc1cccc(C(=O)OCC(=O)N(CC(C)C)c2c(N)n(Cc3ccccc3)c(=O)[nH]c2=O)c1O	n	n	n	n	u	n
COc1ccc(NC(=O)Cc2csc(COc3cccc(C)c3)n2)cc1OC	x	x	x	26µM	18µM	x
N#Cc1ccc(-c2cccnc2)nc1SCC(=O)Nc1sc2c(c1C#N)CCC2	n	n	n	n	n	n
COc1cc(NC(=O)c2ccc3oc(=O)c(S(=O)(=O)c4ccccc4)cc3c2)cc(OC)c1	x	x	x	n	n	x
C/C(=N\NC(=O)c1nnn(-c2nonc2N)c1CN1CCC(C)CC1)c1ccc(Br)cc1	x	n	x	u	u	x
Cc1ccc(C2=N/C(=C/N3CCOCC3)C(=O)O2)cc1	n	n	n	n	n	n
O=C(CNc1ccc(C(F)(F)F)cc1)Nc1cccc(S(=O)(=O)N2CCCCC2)c1	x	-59	x	16µM	u	x
CC(C)Oc1ccc(F)cc1-c1cc(C(=O)N2CCc3ccccc3C2)[nH]n1	x	n	x	u	u	x
CC1(C)NC(=O)N(CCC(=O)Nc2cc(C(F)(F)F)ccc2Cl)C1=O	u	n	n	n	n	n
O=C(NCCCN1CCN(c2ccc(F)cc2)CC1)C1CCCN(c2ncnc3c2nc2n3CCCCC2)C1 (centres undefined)	u	u	n	8.2µM	u	n
COc1ccc(NC(=O)CCCNC(=O)c2ccc(Cl)cc2)cc1S(=O)(=O)N1CCCCC1	n	n	x	21µM	u	n
O=C(CC1C(=O)N(c2ccc(F)cc2)C(=O)N1Cc1ccc2c(c1)OCO2)Nc1ccc(Cl)cc1 (centres undefined)	x	x	x	20.6µM	u	x
O=C(O)/C=C\c1ccc(Cn2ccnc2)cc1	n	x	x	x	x	n
CSc1cccc(NC(=O)CCCOc2ccc(Cl)cc2C)c1	n	n	n	u	18µM	n
CCCC(=O)Nc1cc(C)c2c(=O)oc3ccccc3c2n1	n	n	n	u	u	n
CCOC(=O)C1CCCN(C(=O)c2ccc(-c3ccccc3)cc2)CC1 (centres undefined)	x	n	x	u	16.4µM	x
CN1CCN(c2ncc3nc(-c4ccc(Cl)cc4)c(=O)n(CCC#N)c3n2)CC1	x	x	x	16.4µM	u	x
CCCS(=O)(=O)N1CCCC(C(=O)N2CCCCC2)C1 (centres undefined)	n	n	u	n	n	n
CCOc1ccccc1N(C)C(=O)Cn1cnc2onc(-c3ccc(F)cc3)c2c1=O	x	x	x	21µM	u	x
O=C(CSc1n[nH]c(-c2ccccn2)n1)Nc1ccc(F)cc1	u	n	n	7.3µM	u	3.3µM
SMILES	MCF10A rerep	IL-1B inflam inh	Chronic BCR inh	DT40 TDP1 no CPT	DT40 TDP1 CPT	SW480 rereplic
O=C(CCNC(=O)c1ccc(Br)cc1)Nc1ccccc1N1CCCCC1	u	-80	n	u	u	n
COc1ccc(NC(=O)c2cc(S(=O)(=O)N3CCc4ccccc43)cn2C)cc1	n	n	n	u	10µM	n
CSc1ccc(CN2CCN(Cc3ccc([N+](=O)[O-])cc3)CC2)cc1	15µM	-67	n	21µM	u	n
CCCCNC(=S)Nc1ccc(Oc2ccccc2)cc1	n	n	n	20.6µM	u	n
CCOc1ccc(OCc2ccc(C(=O)NN)o2)cc1	n	n	u	n	n	n
CCc1ccc(OCC(=O)Nc2ccc(S(=O)(=O)N3CCOCC3)cc2)cc1	n	n	u	n	n	n
CC1(C)C(=O)C2C[C@]3(O)C4=CC(=O)OC(c5ccoc5)[C@]4(C)CCC3[C@](C)(C2=O)C1CC(=O)O (some centres undefined)	x	x	x	n	n	x
O=S(=O)(NCc1cccs1)c1ccc(Br)cc1	n	n	n	n	n	n
CCOc1ccc(NC(=S)N2CCN(S(=O)(=O)c3ccc(OC)cc3)CC2)cc1	n	n	n	u	n	n
CCOc1ccc(N(CC(=O)Nc2ccccc2Cl)S(C)(=O)=O)cc1	u	n	n	26µM	18µM	21µM
O=[N+]([O-])c1ccc(N2CCN(c3cccc(Cl)c3)CC2)cn1	n	n	u	u	u	n
FC(F)(F)c1cccc(N2CCN(C(=S)NCC3CCCO3)CC2)c1 (centres undefined)	u	n	n	23µM	u	n
CCC1CCc2c(sc3ncnc(N4CCOCC4)c23)C1 (centres undefined)	u	n	n	18µM	u	u
CC(C)Oc1cccc(-c2cc(C(=O)NN3CCOCC3)c3ccccc3n2)c1	u	n	n	10.3µM	14.6µM	n
CCS(=O)(=O)c1ccc2oc(SCC(=O)NC(C)C3CC4CCC3C4)nc2c1 (centres undefined)	n	n	n	16.4µM	u	n
NC(=O)c1cc2c3ccccc3ccn2c1-c1ccccc1	u	-91.3	u	0.206µM	0.184µM	0.731µM
CC1CN(C)C(C)c2c1oc1ccc([N+](=O)[O-])cc21 (centres undefined)	u	n	n	n	n	n
Cc1ccc(NC(=O)C2CCN(S(=O)(=O)c3cccs3)CC2)cc1C	n	n	u	u	n	n
Cc1cc(=O)oc2cc(O[C@@H]3O[C@H](CO)[C@@H](O)[C@H](O)[C@H]3O)ccc12	n	n	n	n	n	n
O=C(NCc1ccccc1)C(c1ccccc1)n1c(C2CC2)nc2ccccc21 (centres undefined)	x	n	x	u	u	x
O=C(NCc1ccccc1)c1ccc(CNS(=O)(=O)c2ccc(Br)cc2)cc1	x	x	x	n	n	x
CC(Oc1ccccc1)C(=O)N1CCN(c2ncccn2)CC1 (centres undefined)	n	n	n	n	n	n
[N-]=[N+]=NC[C@H](Cc1ccccc1)N1CC[C@@H](O)CCC1=O	n	n	n	n	n	n
